# According to PubChem BioAssay AID2314 (National Center for Advancing Translational Sciences (NCATS), 2010):
# Hit rate of the full screen: of about 300,000 compounds, about 37,000 (12%) were called active. Shown is part of a subset that was picked to be rich in actives. Values without a mark were called inactive. Cut-off read from the data, not from the text of the source: active = max response mostly above about 13% (no sharp cut-off); inactive = mostly below about 14%.
# Test: Cycloheximide Counterscreen for Small Molecule Inhibitors of Shiga Toxin; note: read at 38.3 µM for the half of the compounds with a filed dose; 0% is about no effect
# Conditions: cell reporter, cycloheximide protein synthesis inhibition counterscreen; hits give high values
row,Structure (SMILES),max response
1,Oc1ccccc1-c1cc(-c2ccc(Cl)cc2)n[nH]1,29% (active)
2,COc1ccc(S(=O)(=O)N(C)CC(=O)N2CCCC2)cc1,-3.08%
3,Cc1ccc(S(=O)(=O)N(CC(=O)N2CCc3ccccc3C2)c2cccc(Cl)c2)cc1,-3.56%
4,O=c1c2ccccc2nc(/C=C/c2ccco2)n1-c1ccccc1O,24.2% (active)
5,O=C(Nc1cccc2cccnc12)c1cccc(Cl)c1,49.1% (active)
6,O=C(NCc1ccc2c(c1)OCO2)C(=O)NCC1OCCN1S(=O)(=O)c1ccc(F)cc1 (configuration not stated),0.524%
7,O=C(O)c1ccccc1NC(=O)c1ccccc1-c1ccccc1C(=O)O,1.58%
8,Cc1ccc(NC(=O)c2cc(-c3ccc(C)o3)nc3ccccc23)nc1,-0.954%
9,O=C1CCCC(O)=C1N=Nc1ccc2ncsc2c1,49.2% (active)
10,COC(=O)C1=C(C)N(c2ccc(Br)cc2)C(=O)/C1=C\c1ccco1,19.6%
11,O=C(O)c1cc(S(=O)(=O)NC2CCCc3ccccc32)ccc1O (configuration not stated),1.09%
12,Clc1ccc(CN2CCCCCC2)cc1Cl,-3.66%
13,COc1ccc(Nc2nnc(C)c3ccccc23)cc1,29.8% (active)
14,CCOC(=O)N1CCN(c2c(NCCN3CCN(c4ccccc4F)CC3)c(=O)c2=O)CC1,-2.33%
15,CC(=O)c1ccc(NC(=O)c2ccc3c(Cl)c4c(nc3c2)CCCC4)cc1,-0.107%
16,Cc1ccc(CN(Cc2cccnc2)C(=S)Nc2cccc(Cl)c2C)cc1,9.59%
17,C=CCN(CC=C)C(=O)Nc1ccc(OCC)cc1,12.5%
18,Cn1c(=O)c(Sc2ccc(Cl)cc2)c(O)c2ccccc21,-5.19%
19,CCc1nnc(NC(=O)/C=C/c2ccc(C)o2)s1,21.2% (active)
20,COc1ccc(Nc2oc(-c3ccccc3Cl)nc2C#N)cc1,9%
21,O=C(Nc1nnc(SCc2c(Cl)cccc2Cl)s1)C1CCCO1 (configuration not stated),28% (active)
22,CCn1c(C)cc(=O)cc1-c1ccc(Cl)cc1,-3.63%
23,COC(=O)Cc1ccc(N(Cc2ccccc2F)S(=O)(=O)c2ccc(Br)cc2)cc1,-4.43%

row,Structure (SMILES),max response
1,COc1cc(/C=N\Nc2ccc([N+](=O)[O-])cn2)ccc1OCC(=O)O,15.7%
2,c1ccc(Cc2cc[n+](Cc3ccccc3)cc2)cc1,-3.55%
3,CCC(C)c1ccc(NC(=S)NCc2ccccn2)cc1 (configuration not stated),17.3% (active)
4,COc1ccc(NC(=O)C(C)N2c3cccc4cccc(c34)S2(=O)=O)c(OC)c1 (configuration not stated),-5.29%
5,Cc1cc(Cl)c(S(=O)(=O)N(C)C)cc1OCC(N)=O,4.25%
6,COc1ccc(-c2nn(-c3ccccc3)cc2/C=C2/SC(=S)N(CCCC(=O)O)C2=O)c(C)c1,-2.33%
7,COc1cc(/C=N/NC(=O)c2ccccc2)ccc1OS(=O)(=O)c1ccccc1,10%
8,O=C(Nc1ccccc1F)c1ccc(Cn2cc(Br)cn2)cc1,27.6% (active)
9,OCCNc1nc2ccccc2[nH]1,-3.17%
10,Cc1cc(C)cc(NC(=O)NCc2ccccn2)c1,-2.88%
11,N#Cc1ccsc1NC(=O)CN1CCN(S(=O)(=O)c2cc(Cl)ccc2Cl)CC1,-2.08%
12,CCC(CC)NC(=O)/C=C/c1cccc([N+](=O)[O-])c1,-4.49%
13,O=C(CS(=O)(=O)c1cn(Cc2ccc(Cl)cc2)c2ccccc12)N1CCOCC1,-4.25%
14,Cc1c(C(N)=O)sc2ncn(CCOc3ccccc3)c(=O)c12,17.6% (active)
15,CC(C)CC(NC(=O)C1CCCN1C(=O)[C@@H](C)NC(=O)OCc1ccccc1)C(=O)NCC(N)=O (some centres not stated),18.5%
16,O=C(/C=C/c1ccc(N2CCOCC2)cc1)c1ccccc1,46.4% (active)
17,COc1ccc(NC(=O)c2ccccc2[N+](=O)[O-])cc1OC,3.51%
18,CCC(C)(C)NC(=O)CN(C(=O)C(=O)Nc1ccc2c(c1)OCCO2)C(C)(C)CC,-5.87%
19,Cc1cc(C(=O)N/N=C\C(Br)=C\c2ccccc2)c(C)o1,32.4% (active)
20,Cc1[nH]c(=O)c(C(=O)/C=C/c2ccccc2)c2c1CCCC2,-1.39%
21,CN(C(=O)CCNC(=O)Cn1ccc2ccccc2c1=O)c1ccc(Br)cc1,-6.96%
22,O=C(Cc1ccc2c(c1)CCCC2)Nc1ccccc1Cl,15.4% (active)
23,Nc1nnnn1/N=C/c1cccs1,-4.55%

row,Structure (SMILES),max response
1,O=C(CSc1nnc(-c2cccs2)n1-c1ccccc1)NCc1ccco1,-2.76%
2,S=C(NNC(=S)NC1CC2C=CC1C2)NC1CC2C=CC1C2 (configuration not stated),9.74%
3,COc1cc(/C=N/NC(=O)CNC(=O)c2ccncc2)ccc1OC(C)=O,-4.24%
4,COc1cc(NC(=S)N2CCCC(C)C2)c(OC)cc1Cl (configuration not stated),17.5% (active)
5,COc1cc(C(=O)NCc2cc3cc(Cl)ccc3n2C)cc(OC)c1OC,9.33%
6,CCn1c(=O)c(C(=O)NCc2ccc3c(c2)OCO3)c(O)c2ccccc21,-2.8%
7,Cc1ccc2cccc(OCCCOc3ccccc3CO)c2n1,13.2% (active)
8,Cc1ccc(CNC(=O)C2CCN(S(=O)(=O)c3ccc4nc5c(c(C(=O)O)c4c3)CC(C)CC5)CC2)cc1 (configuration not stated),-2.65%
9,Cc1nc2ccc(C(=O)N(C)CC3CCCN(CCc4ccc(Cl)cc4)C3)cc2[nH]1 (configuration not stated),-2.66%
10,O=C(C1CCCO1)N1CCN(S(=O)(=O)c2ccc(Br)cc2)CC1 (configuration not stated),-1.38%
11,CC(=O)C(C)n1cnc2scc(-c3ccc(C)cc3)c2c1=O (configuration not stated),1.16%
12,Cc1ccc2nc(C)c3c(c2c1)N(c1ccccc1)CC3,-1.78%
13,COC(=O)c1cc(-c2cccs2)nc2ccccc12,-2.85%
14,Cc1ccc(C2=Nc3c(ccc4ccccc34)C(c3ccncc3)=NN2)cc1,1.6%
15,Cc1ccccc1NC(=O)C1CCN(C(=O)NC2CCCCC2)CC1,-2.51%
16,Cc1[nH]n(-c2ccc([N+](=O)[O-])cc2)c(=O)c1C=NCCN1CCN(C(=O)c2ccccc2F)CC1,-3.41%
17,S=C(NCCc1ccccc1)N1CCn2cccc2C1c1ccncc1 (configuration not stated),6.15%
18,CC(=O)Nc1ccc(C(=O)OCC(=O)Nc2ccc([N+](=O)[O-])cc2C(F)(F)F)cc1,-3.83%
19,CCC(C)n1c(-c2cc(OC)c(OC)c(OC)c2)nc2nc3ccccc3nc21 (configuration not stated),5.57%
20,COc1ccc(NC(=O)NN2CCN(C)CC2)c(OC)c1,0.309%
21,COc1ccc(NC(=O)CCC(=O)Nc2cc(OC)c(NC(=O)c3ccco3)cc2OC)c(OC)c1,-4.97%
22,Nc1cc(N)nc(SCc2ccc(Cl)cc2)n1,15.3%
23,COc1cc(CNC2CCCCC2)c(Br)cc1OC1CCCC1,-7.03%

row,Structure (SMILES),max response
1,CCC(C)(C)NC(=O)C(c1ccc(OC)cc1)N(C(=O)CCC(=O)Nc1cc(C)on1)c1ccc(OC)cc1OC (configuration not stated),-1.05%
2,CCNS(=O)(=O)c1ccc(CCC(=O)N2CCN(c3cc(Cl)ccc3C)CC2)cc1,-1.74%
3,COc1ccc(COCC(O)CN2CCC(C(N)=O)CC2)cc1 (configuration not stated),-2.46%
4,COC(=O)c1cc(NC2c3ccccc3C(=O)N2c2ccc(Cl)cn2)cc(C(=O)OC)c1 (configuration not stated),13.7% (active)
5,O=C(NNC(=O)c1cccnc1)Nc1ccccc1,4.83%
6,CCN(CC(=O)NCc1cccs1)C(=O)c1ccccc1F,-0.418%
7,CCC1CCCCN1C(=S)Nc1ccc(SC(F)F)cc1 (configuration not stated),1.07%
8,O=C(c1ccc(N2CCOCC2)c([N+](=O)[O-])c1)N1CCN(S(=O)(=O)c2cccs2)CC1,-2%
9,CN(C(=O)CCn1c(=S)oc2ccccc21)C1CCCCC1,3.76%
10,Cc1cccc(NC(=S)NCc2ccc3[nH]c4c(c3c2)CCCC4)c1,9.68%
11,CCOc1cc(/C=C2\SC(N3CCCCC3)=NC2=O)ccc1O,36.3% (active)
12,COc1ccc(-c2noc(CNC(=O)C(C)Oc3ccccc3)n2)cc1 (configuration not stated),0.411%
13,CC(C)=CCc1c(O)c(CC=C(C)C)c2occ(-c3ccc(O)cc3)c(=O)c2c1O,10.9% (active)
14,COc1cccc(NC(=O)CS(=O)(=O)c2cn(CC(=O)N3CCOCC3)c3ccccc23)c1,-5.36%
15,Cc1ccccc1-c1nc(C#N)c(NCc2ccco2)o1,8.49%
16,COc1ccc(/C=C/C(=O)Nc2cccnc2)cc1OC,19.5% (active)
17,O=C1c2cccc3cccc(c23)C(=O)N1c1cccc(O)c1,-2.33%
18,Cc1ccc(N2C(=O)C3C4C=CC(CC4)C3C2=O)cc1Cl (configuration not stated),0.718%
19,CCOc1ccc2cc(C#N)c(SCC(=O)OC)nc2c1,26.6% (active)
20,Cn1cc[n+](C)c1COc1ccc(C=O)cc1,1.36%
21,CCC(C)NCC(=O)Nc1ccc([N+](=O)[O-])cc1C(=O)Nc1ccccc1F (configuration not stated),9.91%
22,O=C(/C=C/c1c(F)cccc1Cl)Nc1nn[nH]n1,-1.57%
23,O=C(O)c1ccc(N/N=C/c2cn(-c3ccccc3)nc2-c2cccs2)cc1,14.7%
